According to PubChem BioAssay AID1159580 (chemical genetic matrix, 2015):
Screen size: about 5,500 compounds; about 2,000 (36%) were called active. About 18% were inconclusive and are not listed. The list shows a part of the results. A number with no mark means an inactive call. Rule as the data show it: active = normalized growth mostly below about 0.91 (no sharp cut-off); inconclusive = no clear call, values can overlap the other calls; inactive = mostly above about 0.92.

Experiment: chemical genetic growth profiling, strain panel (AID 1159580);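 also: tested at 20 µM; growth read once vehicle control cultures reached saturation at 30 °C; 1 = growth at the plate median or of vehicle wells; lower values mean less growth of the strain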
Conditions: growth OD

In the case of `CC(=O)O[C@]1(C(C)=O)CCC2C3C=C(C)C4=CC(=O)CCC4(C)C3CCC21C` (stereo partly specified), the normalized growth (S. cerevisiae deletion strains, locus YKL009W, strain mrt4, hits give low values) is reported as 0.963, the normalized growth (S. cerevisiae deletion strains, locus YKL068W, hits give low values) is reported as 0.98 and the normalized growth (S. cerevisiae deletion strains, locus YKL085W, strain MDH1 (second series), hits give low values) is reported as 0.908 (active). The normalized growth (S. cerevisiae deletion strains, locus YKL085W, strain MDH1, hits give low values) was 0.908 (active), the normalized growth (S. cerevisiae deletion strains, locus YKL160W, strain elf1, hits give low values) was 0.955 and the normalized growth (S. cerevisiae deletion strains, locus YKL190W, strain CNB1, hits give low values) was 0.93. For the same molecule, the normalized growth (S. cerevisiae deletion strains, locus YKR001C, strain vps1, hits give low values) was 0.81 (active), the normalized growth (S. cerevisiae deletion strains, locus YKR026C, strain gcn3, hits give low values) was 0.976 and the normalized growth (S. cerevisiae deletion strains, locus YKR091W, strain srl3, hits give low values) was 0.96. For the same molecule, the normalized growth (S. cerevisiae deletion strains, locus YLL001W, strain dnm1, hits give low values) was 0.886 (active), the normalized growth (S. cerevisiae deletion strains, locus YLL026W, hits give low values) was 0.941 and the normalized growth (S. cerevisiae deletion strains, locus YLL041C, strain sdh2, hits give low values) was 0.969. The normalized growth (S. cerevisiae deletion strains, locus YLR027C, strain aat2, hits give low values) was 0.919 (active), the normalized growth (S. cerevisiae deletion strains, locus YLR039C, strain RIC1, hits give low values) was 0.859 and the normalized growth (S. cerevisiae deletion strains, locus YLR058C, strain SHM2, hits give low values) was 0.988. It also gave a normalized growth (S. cerevisiae deletion strains, locus YLR102C, strain apc9, hits give low values) of 0.979, a normalized growth (S. cerevisiae deletion strains, locus YLR113W, strain HOG1, hits give low values) of 0.949 and a normalized growth (S. cerevisiae deletion strains, locus YLR221C, strain rsa3, hits give low values) of 0.957. For the same molecule, the normalized growth (S. cerevisiae deletion strains, locus YLR258W, strain gsy2, hits give low values) was 0.956, the normalized growth (S. cerevisiae deletion strains, locus YLR262C, strain YPT6 (second series), hits give low values) was 0.699 (active) and the normalized growth (S. cerevisiae deletion strains, locus YLR262C, strain YPT6, hits give low values) was 0.859. For the same molecule, the normalized growth (S. cerevisiae deletion strains, locus YLR268W, strain sec22, hits give low values) was 0.913, the normalized growth (S. cerevisiae deletion strains, locus YLR320W, strain mms22, hits give low values) was 0.864 (active) and the normalized growth (S. cerevisiae deletion strains, locus YLR330W, strain CHS5, hits give low values) was 0.964. The normalized growth (S. cerevisiae deletion strains, locus YLR342W, strain FKS1 (second series), hits give low values) was 0.759 (active), the normalized growth (S. cerevisiae deletion strains, locus YLR342W, strain FKS1, hits give low values) was 0.768 (active) and the normalized growth (S. cerevisiae deletion strains, locus YLR357W, strain rsc2, hits give low values) was 0.953. The normalized growth (S. cerevisiae deletion strains, locus YLR370C, strain arc18, hits give low values) was 0.96, the normalized growth (S. cerevisiae deletion strains, locus YLR371W, strain rom2, hits give low values) was 0.984 and the normalized growth (S. cerevisiae deletion strains, locus YLR384C, strain iki3, hits give low values) was 0.964. For the same molecule, the normalized growth (S. cerevisiae deletion strains, locus YLR418C, strain cdc73, hits give low values) was 0.627 (active), the normalized growth (S. cerevisiae deletion strains, locus YML016C, strain PPZ1, hits give low values) was 0.992 and the normalized growth (S. cerevisiae deletion strains, locus YML032C, strain rad52, hits give low values) was 0.96. The normalized growth (S. cerevisiae deletion strains, locus YML120C, strain ndi1, hits give low values) was 0.906 (active), the normalized growth (S. cerevisiae deletion strains, locus YML124C, strain tub3, hits give low values) was 0.976 and the normalized growth (S. cerevisiae deletion strains, locus YMR058W, strain fet3, hits give low values) was 0.913. For the same molecule, the normalized growth (S. cerevisiae deletion strains, locus YMR078C, strain ctf18, hits give low values) was 0.961, the normalized growth (S. cerevisiae deletion strains, locus YMR125W, strain sto1, hits give low values) was 0.995 and the normalized growth (S. cerevisiae deletion strains, locus YMR129W, hits give low values) was 0.967. For the same molecule, the normalized growth (S. cerevisiae deletion strains, locus YMR205C, strain PFK2, hits give low values) was 0.888, the normalized growth (S. cerevisiae deletion strains, locus YMR223W, strain ubp8, hits give low values) was 0.888 (active) and the normalized growth (S. cerevisiae deletion strains, locus YMR231W, strain pep5, hits give low values) was 0.967. It also gave a normalized growth (S. cerevisiae deletion strains, locus YMR263W, strain SAP30, hits give low values) of 0.922, a normalized growth (S. cerevisiae deletion strains, locus YMR307W, strain GAS1, hits give low values) of 0.817 and a normalized growth (S. cerevisiae deletion strains, locus YNL067W, strain RPL9B, hits give low values) of 0.914. For the same molecule, the normalized growth (S. cerevisiae deletion strains, locus YNL071W, strain lat1, hits give low values) was 0.822 (active), the normalized growth (S. cerevisiae deletion strains, locus YNL128W, strain TEP1, hits give low values) was 0.98 and the normalized growth (S. cerevisiae deletion strains, locus YNL153C, strain GIM3, hits give low values) was 0.929. The normalized growth (S. cerevisiae deletion strains, locus YNL183C, strain NPR1, hits give low values) was 0.939, the normalized growth (S. cerevisiae deletion strains, locus YNL209W, strain ssb2, hits give low values) was 0.985 and the normalized growth (S. cerevisiae deletion strains, locus YNL233W, strain BNI4, hits give low values) was 0.862 (active). The normalized growth (S. cerevisiae deletion strains, locus YNL248C, strain rpa49, hits give low values) was 0.958, the normalized growth (S. cerevisiae deletion strains, locus YNL250W, strain rad50, hits give low values) was 0.938 and the normalized growth (S. cerevisiae deletion strains, locus YNL271C, strain bni1, hits give low values) was 0.949. For the same molecule, the normalized growth (S. cerevisiae deletion strains, locus YNL298W, strain CLA4, hits give low values) was 0.966, the normalized growth (S. cerevisiae deletion strains, locus YNL307C, strain MCK1, hits give low values) was 0.714 (active) and the normalized growth (S. cerevisiae deletion strains, locus YNL322C, strain KRE1 (second series), hits give low values) was 0.972. It also gave a normalized growth (S. cerevisiae deletion strains, locus YNL322C, strain KRE1, hits give low values) of 0.983, a normalized growth (S. cerevisiae deletion strains, locus YNR049C, strain mso1, hits give low values) of 0.958 and a normalized growth (S. cerevisiae deletion strains, locus YNR052C, strain pop2, hits give low values) of 0.99. It also gave a normalized growth (S. cerevisiae deletion strains, locus YOL006C, strain TOP1, hits give low values) of 0.85, a normalized growth (S. cerevisiae deletion strains, locus YOL012C, strain htz1) of 0.402 and a normalized growth (S. cerevisiae deletion strains, locus YOL147C, strain pex11, hits give low values) of 0.981. It also gave a normalized growth (S. cerevisiae deletion strains, locus YOR001W, strain rrp6, hits give low values) of 0.947, a normalized growth (S. cerevisiae deletion strains, locus YOR061W, strain CKA2, hits give low values) of 0.977 and a normalized growth (S. cerevisiae deletion strains, locus YOR069W, strain VPS5, hits give low values) of 0.998. It also gave a normalized growth (S. cerevisiae deletion strains, locus YOR070C, strain gyp1, hits give low values) of 0.967, a normalized growth (S. cerevisiae deletion strains, locus YOR080W, strain dia2, hits give low values) of 0.953 and a normalized growth (S. cerevisiae deletion strains, locus YOR083W, strain WHI5, hits give low values) of 0.9. It also gave a normalized growth (S. cerevisiae deletion strains, locus YOR106W, strain vam3, hits give low values) of 0.877, a normalized growth (S. cerevisiae deletion strains, locus YOR136W, strain idh2, hits give low values) of 0.971 and a normalized growth (S. cerevisiae deletion strains, locus YOR144C, strain elg1, hits give low values) of 0.985. For the same molecule, the normalized growth (S. cerevisiae deletion strains, locus YOR184W, strain ser1, hits give low values) was 0.746 (active), the normalized growth (S. cerevisiae deletion strains, locus YOR231W, strain MKK1, hits give low values) was 0.961 and the normalized growth (S. cerevisiae deletion strains, locus YOR265W, strain rbl2, hits give low values) was 0.954. For the same molecule, the normalized growth (S. cerevisiae deletion strains, locus YOR270C, strain vph1, hits give low values) was 0.718 (active), the normalized growth (S. cerevisiae deletion strains, locus YOR290C, strain snf2, hits give low values) was 0.969 and the normalized growth (S. cerevisiae deletion strains, locus YOR316C, strain cot1, hits give low values) was 0.979. For the same molecule, the normalized growth (S. cerevisiae deletion strains, locus YPL051W, strain arl3, hits give low values) was 0.922, the normalized growth (S. cerevisiae deletion strains, locus YPL055C, strain LGE1, hits give low values) was 0.828 and the normalized growth (S. cerevisiae deletion strains, locus YPL078C, strain atp4, hits give low values) was 0.855 (active). The normalized growth (S. cerevisiae deletion strains, locus YPL106C, strain sse1, hits give low values) was 1.05, the normalized growth (S. cerevisiae deletion strains, locus YPL240C, strain hsp82, hits give low values) was 0.963 and the normalized growth (S. cerevisiae deletion strains, locus YPL241C, strain CIN2, hits give low values) was 0.982. For the same molecule, the normalized growth (S. cerevisiae deletion strains, locus YPL256C, strain CLN2, hits give low values) was 0.915, the normalized growth (S. cerevisiae deletion strains, locus YPR119W, strain clb2, hits give low values) was 0.983 and the normalized growth (S. cerevisiae deletion strains, locus YPR141C, strain kar3, hits give low values) was 0.972. For the same molecule, the normalized growth (S. cerevisiae deletion strains, locus YPR163C, strain tif3, hits give low values) was 0.983, the normalized growth (S. cerevisiae deletion strains, locus YPR167C, strain met16, hits give low values) was 0.977 and the normalized growth (S. cerevisiae deletion strains, strain wtn01, hits give low values) was 0.881 (active). The normalized growth (S. cerevisiae strains, strain wild type, hits give low values) was 0.88 (active).
